# From PubChem
# Shown are actives, neighbours in structure and some others; about 9.2% of the full set was active somewhere.
# FLuc counter: qHTS profiling assay for firefly luciferase inhibitor/activator using purifed enzyme and Km concentrations of substrates (counterscreen for miR-21 project) | Luciferin 4-monooxygenase (Photinus pyralis), P08659 | Potency, µM (highest dose often 57.5 µM), inactives show top-dose activity change, negative = inhibition, hits mostly inhibitors | AID 588342, 2011 | 360,000 tested, 6.9% active | purified FLuc, Km substrates, luminescence inhibition;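 also: plate controls were vehicle for no effect and reference inhibitor for full effect; nearly all actives have a fitted effect of over 55% in size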
# Target sequence (P08659 whole entry, looked up): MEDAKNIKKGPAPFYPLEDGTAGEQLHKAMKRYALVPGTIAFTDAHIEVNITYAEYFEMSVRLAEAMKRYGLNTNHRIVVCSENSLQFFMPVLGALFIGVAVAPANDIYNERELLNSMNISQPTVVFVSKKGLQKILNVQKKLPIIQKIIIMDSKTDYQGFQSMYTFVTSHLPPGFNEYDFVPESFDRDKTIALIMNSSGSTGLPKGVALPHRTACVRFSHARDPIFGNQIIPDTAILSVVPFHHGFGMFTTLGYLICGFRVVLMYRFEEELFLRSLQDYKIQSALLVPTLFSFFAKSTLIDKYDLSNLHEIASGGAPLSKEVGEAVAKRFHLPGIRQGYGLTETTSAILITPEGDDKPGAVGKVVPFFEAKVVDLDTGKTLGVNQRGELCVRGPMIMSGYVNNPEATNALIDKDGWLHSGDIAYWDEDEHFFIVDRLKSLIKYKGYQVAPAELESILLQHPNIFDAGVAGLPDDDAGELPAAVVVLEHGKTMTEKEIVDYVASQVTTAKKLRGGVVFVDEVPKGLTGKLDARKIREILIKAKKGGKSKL
#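 Purified P. pyralis luciferase (10nM final) with 10uM D-luciferin and 10uM ATP (Km levels) in 50mM Tris acetate pH 7.5, 10mM Mg acetate, 0.01% Tween-20, 0.05% BSA; qHTS 6-point titration, ~60 µM downward; luminescence read.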
# ELG1 genotoxic: qHTS screen for small molecules that induce genotoxicity in human embryonic kidney (HEK293T) cells expressing luciferase-tagged ELG1; HEK293T ELG1-luciferase reporter, luminescence, 16 h; Potency, µM (top dose mostly 46 µM), inactives show at the highest dose activity change, positive = activation, actives largely listed as activators; 330,000 tested, 1.3% active; AID 504466, 2011; also: % of control where 0% means no effect; nearly all actives have a fitted effect of over 60% in size
#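 Quantitative HTS format in 1536-well plates. HEK293T ELG1-luciferase reporter cells receive test compound and are incubated 16 hr at 37 °C, 5% CO2; ONE-Glo added, 30 min room temperature, then luminescence read.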
# SMN2 splice up: qHTS Assay for Enhancers of SMN2 Splice Variant Expression. HEK293 SMN2-luciferase splicing reporter, luminescence, 30-36 h. Potency, µM (highest dose often 46.1 µM), inactives show top-dose activity change, positive = activation, usual class: activators. 210,000 tested, 2.8% active; also: % of control where 0% means no effect; nearly all actives have a fitted effect of over 55% in size
#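 HEK293 cells carry an SMN2 minigene-luciferase reporter in which exon 7 inclusion puts luciferase in frame. Cells were seeded at 2000 cells/well, attached for 10-12 hours, then exposed to compounds for 30-36 hours at 37C before ONE-Glo luminescence.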
# NPC1 prom act: qHTS Assay for NPC1 Promoter Activators; Huh7 NPC1 promoter luciferase reporter, 24 h; AID 485313, 2010; Potency, µM (highest dose often 9.22 µM), for inactives: at the highest dose activation, actives largely listed as activators; 320,000 tested, 2.4% active; also: % of control where 0% means no effect; nearly all actives have a fitted effect of over 60% in size
#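 Huh7 cells stably carrying NPC1 promoter–luciferase, plated in Opti-MEM with 10% FBS for 2 h, were exposed to compound in DMSO for 24 h at 37 °C; luciferase reagent was added for 10 min and luminescence read.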
# ELG1 DNA repair: qHTS screen for small molecules that inhibit ELG1-dependent DNA repair in human embryonic kidney (HEK293T) cells expressing luciferase-tagged ELG1. HEK293T ELG1-luciferase reporter, luminescence, 16 h; DNA damage induced by 5-fluorouridine. Potency, µM (highest dose often 46.1 µM), without a hit: top-dose activity change, negative = inhibition, actives largely listed as inhibitors. 330,000 tested, 2.3% active; also: % is scaled to controls: 0 for no effect and ±100 for the full control effect; nearly all actives have a fitted effect of over 55% in size
#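 Quantitative HTS, concentration-response format. 2,000 cells/well co-treated with 5-fluorouridine and compound, 16 hr in 5% CO2 at 37 °C; ONE-Glo luminescence read after 30 min.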
# Rab9 promoter act: qHTS Assay for Rab9 Promoter Activators | Huh7 Rab9 promoter-luciferase reporter, luminescence, 24 h | Potency, µM (highest dose often 9.22 µM), inactives show top-dose activation, negative = inhibition, hits mostly activators | 320,000 tested, 2.8% active; also: % of control where 0% means no effect; nearly all actives have a fitted effect of over 60% in size
#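 Rab9 promoter-driven luciferase in stably transfected Huh7 cells; 1500 cells/well rested 2 h, exposed to compound in DMSO for 24 h at 37 °C, 5% CO2. Luminescence read 10 min after adding luciferase reagent at ambient temperature.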
# * = called active by the depositor; ? = inconclusive; nt = no result shown; [ ] = another dose, or the depositor's remark. Calls follow the shape of the dose curve; as a rule, active = well fitted curve in the direction sought with a large enough effect; inconclusive = small, poorly fitted or top-dose-only effect, or another doubt; inactive = no such curve, though single readings can be large; an effect the other way counts as inactive or inconclusive. Potency is read from the fitted curve at half-maximal effect.
SMILES,FLuc counter,ELG1 genotoxic,SMN2 splice up,NPC1 prom act,ELG1 DNA repair,Rab9 promoter act
CC1CC1c1ccc(/C=C(\C#N)C(=O)Nc2ccccc2Cl)o1 (stereo unspecified),19µM*,18%,?,16%,?,22%
O=c1c2ccc([N+](=O)[O-])cc2ncn1CCOc1ccc(Cl)cc1,-2%,-16%,-10%,-1%,?,0%
COc1ccc(OCC(=O)N/N=C(\C)c2ccc(OC)cc2)cc1,24µM*,1%,-8%,-2%,-1%,1%
Oc1ccc(/C=C/c2ccnc3ccccc23)cc1,24µM*,11%,21%,10%,-2%,17%
O=C(NNC(=O)C1CCN(c2ncccn2)CC1)c1ccc(Cl)cc1,-2%,1%,nt,-6%,2%,0%
COc1ccc(C2CCCN2C(=S)Nc2ccc(C)c(C)c2)cc1OC (stereo unspecified),1%,-5%,-62%,-4%,26µM*,4%
CCOC(=O)/C(C#N)=C\c1cn(C)c2ccccc12,-15%,-3%,nt,-1%,5.8µM*,9%
CCc1ccc(Nc2nnc(SC(C)C(=O)NC3CC3)s2)cc1 (stereo unspecified),nt,-2%,nt,nt,?,nt
COc1ccc(C2CC(=O)c3cc(-c4nc(-c5cccc([N+](=O)[O-])c5)cs4)c(=O)n(-c4ccc(F)cc4)c3C2)cc1 (stereo unspecified),1%,nt,-5%,nt,nt,nt
CN=c1scc(C)n1/N=C/c1ccc2c(c1)OCO2,1.3µM*,0.65µM*,4.5µM*,0.71µM*,?,0.35µM*
CCOC(=O)c1cnc2ccc(OC)cc2c1NCCc1ccccc1,-9%,nt,-54%,nt,nt,nt
O=C(COC(=O)c1ccc(F)c(S(=O)(=O)N2CCOCC2)c1)c1ccc(Cl)cc1,8.5µM*,-1%,nt,-2%,10%,2%
COc1ccccc1NC(=O)Nc1cc(NC(=O)Nc2ccccc2OC)c(C)nc1C,-1%,?,31%,-6%,?,-7%
COc1ccccc1N1CCN(CCN2C(=O)C3CCCN3C2=O)CC1 (stereo unspecified),0%,-1%,nt,0%,23%,-1%
COc1cc(Cl)c(C)cc1NC(=O)Cc1cccs1,-2%,-2%,nt,3%,6%,14%
O=C(Nc1ccc(-c2noc(CCc3ccccc3)n2)cc1)c1ccco1,4.3µM*,?,2.8µM*,1.3µM*,?,1.1µM*
Cc1ccc(NC(=O)Cn2nnc(C(=O)NCCc3ccccc3)c2N)cc1,1%,nt,6%,nt,nt,nt
CCOC(=O)N1N=C(c2ccc(OC)cc2)CC1(O)C(F)(F)F (stereo unspecified),3.4µM*,?,nt,1.1µM*,?,0.89µM*
O=C(Nc1ccc(NS(=O)(=O)c2ccccc2)cc1)c1ccccc1,-2%,6%,nt,0%,9%,0%
CCOc1ccc(N(CC(=O)Nc2cccc(N(C)S(C)(=O)=O)c2)S(=O)(=O)c2ccccc2)cc1,-2%,-11%,-27%,-3%,13µM*,-1%
Cc1ccc(-c2nc3sc(CCNC(=O)c4ccco4)c(C)n3n2)cc1,13µM*,nt,nt,nt,nt,nt
Cc1cccc(NC(=O)c2ccoc2C)n1,?,?,18µM*,18%,?,27%
Cc1cc(NS(=O)(=O)c2ccc(NC(=O)c3ccccc3F)cc2)nc(C)n1,-14%,nt,-16%,nt,nt,nt
Cc1cc(=O)oc(C)c1C(=O)OCC(=O)c1ccc(Br)cc1,9.5µM*,-1%,-18%,1%,0%,12%
O=S(=O)(Nc1cc(Sc2cccc3cccnc23)c(O)c2ccccc12)c1ccccc1,?,-15%,?,-19%,9.2µM*,-22%
SMILES,FLuc counter,ELG1 genotoxic,SMN2 splice up,NPC1 prom act,ELG1 DNA repair,Rab9 promoter act
CN1C(=O)/C(=C/c2ccco2)SC1=Nc1ccc(N2CCOCC2)cc1,-12%,8%,10%,8%,?,14%
O=c1c2cn[nH]c2[nH]c(=S)n1-c1ccccc1F,1.2µM*,6.5µM*,14µM*,2.8µM*,?,?
COC(=O)c1ccc(COc2ccc(C(C)(C)C)cc2)o1,17µM*,?,nt,0.71µM*,?,0.35µM*
CSc1ncccc1C(=O)OCC(=O)c1cc2ccccc2o1,21µM*,3%,5%,10%,-2%,-9%
Cc1ccc(S(=O)(=O)Nc2ccc(N=Nc3ccc(O)cc3)cc2)cc1,-11%,4%,16%,1%,?,-4%
O=S(=O)(c1cccc(-c2cn3cccnc3n2)c1)N1CCCCCC1,2%,-19%,-15%,0%,-4%,8%
NS(=O)(=O)c1ccc(NC(=O)COc2cccc3ccccc23)cc1,2%,4%,nt,1%,2%,-1%
Cc1cccc(NC(=S)NNC(=O)c2ccco2)c1,?,1%,19%,-3%,?,1%
C=CCn1c(SCC(=O)NCc2ccccc2)nnc1-c1ccccc1O,-1%,-8%,?,0%,18µM*,-3%
Nc1cnn(C2OC(CO)C(O)C2O)c(=O)n1 (stereo unspecified),3%,-10%,?,0%,?,3%
O=C(Nc1ccc(Cl)cn1)c1ccc2nccnc2c1,12µM*,?,nt,1.6µM*,?,?
CC(=O)Nc1ccc(NC(=O)CSc2nccn2Cc2ccc3c(c2)OCO3)cc1,-8%,nt,nt,nt,nt,nt
S=C(Nc1ccc(Cl)cc1)NC1CCCCC1,15µM*,-4%,nt,29%,35%,19%
CN(Cc1ccccc1)C(=O)c1ccc2c(c1)OCCO2,-5%,4%,7%,1%,?,4%
COc1ccc(-c2noc(CN(C(=O)C(C)(C)C)C(C)C)n2)cc1,?,15µM*,4%,18%,?,26%
CC(=O)c1c(C)[nH]c(C(=O)OCc2nc3ccsc3c(=O)[nH]2)c1C,?,?,nt,?,22%,30%
CCOC(=O)N1CCN(S(=O)(=O)c2ccc(C)cc2)C1c1ccccc1 (stereo unspecified),0%,-16%,-7%,1%,26µM*,-12%
CC(=O)Nc1sc(C)c(C)c1C(=O)OCC(=O)NC(C)c1ccccc1 (stereo unspecified),1%,0%,nt,0%,?,-4%
N[C@@H](CSC(=O)c1ccccc1)C(=O)O,nt,nt,-2%[9.22 µM],nt,nt,nt
